Experimental data as given in PMC7862700, “An all-to-all approach to the identification of sequence-specific readers for epigenetic DNA modifications on cytosine”.

What was measured:
Assay in all cases: DAPPL (digital affinity profiling via proximity ligation, sequencing); 10 mM Tris-HCl pH 7.5, 50 mM NaCl, 1 mM DTT, 4% glycerol, room temperature, 30 min; GST-TFs on glutathione beads, 16-mer random dsDNA library, 0.1% formaldehyde crosslink after washing; high values mean tight binding
Conditions in all cases: protein: recombinant; tags: N-terminal GST; dsDNA, one strand shown
ELK1 = molecular target: T1, ELK1 (Homo sapiens, UniProt P19419 1-428)
T1 sequence: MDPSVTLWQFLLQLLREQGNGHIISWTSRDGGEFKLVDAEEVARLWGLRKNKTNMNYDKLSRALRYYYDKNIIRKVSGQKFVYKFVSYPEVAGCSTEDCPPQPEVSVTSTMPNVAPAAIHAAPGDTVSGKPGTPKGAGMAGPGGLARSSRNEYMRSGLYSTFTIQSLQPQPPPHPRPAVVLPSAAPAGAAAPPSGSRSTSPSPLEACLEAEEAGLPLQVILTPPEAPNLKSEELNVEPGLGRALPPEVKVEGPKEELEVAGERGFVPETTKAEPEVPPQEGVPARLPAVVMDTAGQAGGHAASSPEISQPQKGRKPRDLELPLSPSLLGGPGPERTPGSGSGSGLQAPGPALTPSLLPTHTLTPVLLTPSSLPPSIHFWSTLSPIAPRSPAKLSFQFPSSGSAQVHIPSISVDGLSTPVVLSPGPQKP
Method in brief: (§1)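 Human transcription factors fused to GST were expressed in yeast, captured on glutathione beads, given DNA barcodes and pooled with a GST-only negative control. Pools were incubated with 200 nmole of a 16-mer random double-stranded DNA library in Tris/NaCl/DTT/glycerol buffer at room temperature for 30 min. They were then washed, crosslinked with 0.1% formaldehyde, proximity-ligated (BsaI/T4 ligase, 1 h, 37 °C), PCR-amplified and sequenced on an Illumina NextSeq500. Binding signal is each 6-mer's read frequency for a factor divided by its frequency for the GST control.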

GABPA = molecular target: T2, GABPA (Homo sapiens, UniProt Q06546 1-454)
T2 sequence: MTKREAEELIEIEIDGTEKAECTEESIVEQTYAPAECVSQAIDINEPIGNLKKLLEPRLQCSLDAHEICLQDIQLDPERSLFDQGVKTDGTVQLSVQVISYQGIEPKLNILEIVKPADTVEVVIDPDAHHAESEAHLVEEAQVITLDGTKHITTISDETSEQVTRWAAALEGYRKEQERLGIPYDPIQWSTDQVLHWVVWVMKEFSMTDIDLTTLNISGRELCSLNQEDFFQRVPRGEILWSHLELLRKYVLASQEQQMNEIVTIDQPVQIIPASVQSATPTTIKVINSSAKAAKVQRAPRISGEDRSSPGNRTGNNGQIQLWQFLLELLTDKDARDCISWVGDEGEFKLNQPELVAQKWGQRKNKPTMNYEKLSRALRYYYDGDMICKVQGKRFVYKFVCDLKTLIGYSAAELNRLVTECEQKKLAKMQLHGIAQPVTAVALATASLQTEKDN
Method in brief: as §1

ERG = molecular target: T3, ERG (Homo sapiens, UniProt P11308 1-479)
T3 sequence: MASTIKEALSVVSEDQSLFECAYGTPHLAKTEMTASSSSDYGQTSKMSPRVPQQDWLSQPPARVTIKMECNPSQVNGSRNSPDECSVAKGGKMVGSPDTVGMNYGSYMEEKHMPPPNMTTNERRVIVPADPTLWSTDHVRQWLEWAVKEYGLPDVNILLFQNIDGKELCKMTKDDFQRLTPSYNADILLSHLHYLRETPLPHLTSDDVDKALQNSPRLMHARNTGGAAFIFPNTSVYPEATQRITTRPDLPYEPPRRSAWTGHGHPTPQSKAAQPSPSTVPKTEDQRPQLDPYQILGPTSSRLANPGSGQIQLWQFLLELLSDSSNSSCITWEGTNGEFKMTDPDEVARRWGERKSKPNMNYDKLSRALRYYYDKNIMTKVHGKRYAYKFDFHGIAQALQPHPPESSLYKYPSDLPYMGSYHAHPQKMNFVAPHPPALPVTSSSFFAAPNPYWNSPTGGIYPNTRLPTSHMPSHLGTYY
Method in brief: as §1

ELF1 = ELF1 (Homo sapiens, UniProt P32519 1-619)
Method in brief: as §1

SPIB = SPIB (Homo sapiens, UniProt Q01892 1-262)
Method in brief: as §1

ETV5 = ETV5 (Homo sapiens, UniProt P41161 1-510)
Method in brief: as §1

ELF4 = ELF4 (Homo sapiens, UniProt Q99607 1-663)
Method in brief: as §1

ELK4 = molecular target: T4, ELK4 (Homo sapiens, UniProt P28324-2 1-405)
T4 sequence: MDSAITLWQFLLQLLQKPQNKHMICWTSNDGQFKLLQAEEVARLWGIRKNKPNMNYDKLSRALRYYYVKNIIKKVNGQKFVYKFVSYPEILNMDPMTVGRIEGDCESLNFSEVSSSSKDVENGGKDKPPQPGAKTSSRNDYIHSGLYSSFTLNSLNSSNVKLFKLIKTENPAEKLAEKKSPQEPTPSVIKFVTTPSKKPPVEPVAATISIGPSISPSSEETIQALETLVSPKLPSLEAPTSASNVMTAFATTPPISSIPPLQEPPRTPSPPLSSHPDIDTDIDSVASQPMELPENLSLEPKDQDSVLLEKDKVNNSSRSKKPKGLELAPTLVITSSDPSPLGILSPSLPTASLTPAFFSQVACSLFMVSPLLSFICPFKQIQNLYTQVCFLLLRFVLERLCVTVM
Method in brief: as §1

ETV2 = molecular target: T5, ETV2 (Homo sapiens, UniProt O00321 1-342)
T5 sequence: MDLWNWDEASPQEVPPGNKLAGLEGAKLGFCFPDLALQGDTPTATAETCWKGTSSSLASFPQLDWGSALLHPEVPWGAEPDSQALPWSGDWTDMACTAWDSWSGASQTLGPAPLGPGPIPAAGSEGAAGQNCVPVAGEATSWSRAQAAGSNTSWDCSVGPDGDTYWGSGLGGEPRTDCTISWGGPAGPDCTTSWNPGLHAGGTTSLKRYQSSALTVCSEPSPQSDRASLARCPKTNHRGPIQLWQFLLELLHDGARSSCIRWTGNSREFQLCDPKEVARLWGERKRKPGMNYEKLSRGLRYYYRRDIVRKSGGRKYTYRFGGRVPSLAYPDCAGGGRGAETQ
Method in brief: as §1

ELF3 = molecular target: T6, ELF3 (Homo sapiens, UniProt P78545 1-371)
T6 sequence: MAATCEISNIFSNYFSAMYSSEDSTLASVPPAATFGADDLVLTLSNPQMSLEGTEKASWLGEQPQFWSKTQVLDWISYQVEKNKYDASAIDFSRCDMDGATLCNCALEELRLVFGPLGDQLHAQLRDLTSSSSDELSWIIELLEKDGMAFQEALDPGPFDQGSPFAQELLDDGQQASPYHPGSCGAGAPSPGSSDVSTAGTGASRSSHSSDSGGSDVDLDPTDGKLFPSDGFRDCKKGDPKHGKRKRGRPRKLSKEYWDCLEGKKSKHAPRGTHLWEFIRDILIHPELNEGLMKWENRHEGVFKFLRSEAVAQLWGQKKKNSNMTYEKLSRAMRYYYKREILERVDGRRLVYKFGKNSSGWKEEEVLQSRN
Method in brief: as §1

ERF = molecular target: T7, ERF (Homo sapiens, UniProt P50548 1-548)
T7 sequence: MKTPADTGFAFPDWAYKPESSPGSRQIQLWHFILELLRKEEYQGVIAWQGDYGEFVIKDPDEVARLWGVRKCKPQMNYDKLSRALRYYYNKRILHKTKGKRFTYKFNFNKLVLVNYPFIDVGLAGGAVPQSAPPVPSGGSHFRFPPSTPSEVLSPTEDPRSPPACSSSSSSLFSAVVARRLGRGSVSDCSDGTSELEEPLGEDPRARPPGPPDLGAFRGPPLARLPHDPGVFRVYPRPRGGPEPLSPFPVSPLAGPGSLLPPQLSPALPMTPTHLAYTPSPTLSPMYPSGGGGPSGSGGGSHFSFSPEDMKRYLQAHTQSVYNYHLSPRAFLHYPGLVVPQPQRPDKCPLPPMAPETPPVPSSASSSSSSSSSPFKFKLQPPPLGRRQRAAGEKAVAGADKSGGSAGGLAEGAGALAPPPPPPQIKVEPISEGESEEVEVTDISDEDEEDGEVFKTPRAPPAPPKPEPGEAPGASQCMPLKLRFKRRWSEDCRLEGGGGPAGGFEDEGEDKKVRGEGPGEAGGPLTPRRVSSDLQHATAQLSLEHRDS
Method in brief: as §1

ETV3L = molecular target: T8, ETV3L (Homo sapiens, UniProt Q6ZN32 1-361)
T8 sequence: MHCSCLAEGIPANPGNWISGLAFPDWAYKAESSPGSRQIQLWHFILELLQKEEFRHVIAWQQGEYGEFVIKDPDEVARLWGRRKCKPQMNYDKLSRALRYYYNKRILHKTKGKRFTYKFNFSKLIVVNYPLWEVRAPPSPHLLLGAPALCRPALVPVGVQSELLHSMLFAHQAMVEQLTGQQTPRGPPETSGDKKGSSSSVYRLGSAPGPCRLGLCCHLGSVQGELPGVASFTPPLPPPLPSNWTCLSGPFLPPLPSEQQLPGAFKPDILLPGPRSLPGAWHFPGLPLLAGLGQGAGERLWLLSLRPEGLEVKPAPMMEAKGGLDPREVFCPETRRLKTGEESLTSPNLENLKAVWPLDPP
Method in brief: as §1

ETS2 = molecular target: T9, ETS2 (Homo sapiens, UniProt P15036 1-469)
T9 sequence: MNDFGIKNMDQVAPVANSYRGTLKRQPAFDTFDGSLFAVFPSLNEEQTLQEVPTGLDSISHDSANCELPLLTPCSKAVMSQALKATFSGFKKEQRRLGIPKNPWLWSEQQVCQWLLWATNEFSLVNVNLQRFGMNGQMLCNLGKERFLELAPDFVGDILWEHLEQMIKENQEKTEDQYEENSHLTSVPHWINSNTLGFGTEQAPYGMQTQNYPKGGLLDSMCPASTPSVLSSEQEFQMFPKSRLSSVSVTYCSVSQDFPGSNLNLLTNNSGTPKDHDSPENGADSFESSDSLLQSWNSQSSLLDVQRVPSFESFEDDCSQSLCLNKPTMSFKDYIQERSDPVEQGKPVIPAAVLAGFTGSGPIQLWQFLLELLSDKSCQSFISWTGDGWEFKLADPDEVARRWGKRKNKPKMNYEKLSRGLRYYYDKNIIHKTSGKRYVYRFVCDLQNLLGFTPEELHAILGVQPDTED
Method in brief: as §1

ETV7 = molecular target: T10, ETV7 (Homo sapiens, UniProt Q9Y603 1-341)
T10 sequence: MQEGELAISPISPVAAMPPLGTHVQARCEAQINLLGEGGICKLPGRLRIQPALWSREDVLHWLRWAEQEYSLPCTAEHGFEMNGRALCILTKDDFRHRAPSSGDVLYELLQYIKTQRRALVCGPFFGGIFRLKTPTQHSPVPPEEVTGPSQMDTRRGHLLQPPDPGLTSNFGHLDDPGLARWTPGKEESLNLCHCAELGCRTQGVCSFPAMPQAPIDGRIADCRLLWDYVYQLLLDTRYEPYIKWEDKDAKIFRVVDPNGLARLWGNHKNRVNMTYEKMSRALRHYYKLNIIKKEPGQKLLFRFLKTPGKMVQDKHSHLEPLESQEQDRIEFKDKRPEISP
Method in brief: as §1

ETV3 = molecular target: T11, ETV3 (Homo sapiens, UniProt P41162-2 1-143)
T11 sequence: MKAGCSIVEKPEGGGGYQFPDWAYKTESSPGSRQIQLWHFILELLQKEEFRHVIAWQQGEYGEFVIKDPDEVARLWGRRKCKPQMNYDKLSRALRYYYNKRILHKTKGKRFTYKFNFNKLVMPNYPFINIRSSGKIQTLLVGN
Method in brief: as §1

ETV6 = ETV6 (Homo sapiens, UniProt P41212 1-452)
Method in brief: as §1

FEV = molecular target: T12, FEV (Homo sapiens, UniProt Q99581 1-238)
T12 sequence: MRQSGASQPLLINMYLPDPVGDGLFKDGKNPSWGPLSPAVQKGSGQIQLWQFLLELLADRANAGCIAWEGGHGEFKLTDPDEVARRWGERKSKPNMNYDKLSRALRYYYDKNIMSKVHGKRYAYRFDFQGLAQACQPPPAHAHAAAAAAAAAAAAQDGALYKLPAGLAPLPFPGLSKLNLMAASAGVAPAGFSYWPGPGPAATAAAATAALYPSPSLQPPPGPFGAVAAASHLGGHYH
Method in brief: as §1

Chain of ELF1 (P32519 whole entry): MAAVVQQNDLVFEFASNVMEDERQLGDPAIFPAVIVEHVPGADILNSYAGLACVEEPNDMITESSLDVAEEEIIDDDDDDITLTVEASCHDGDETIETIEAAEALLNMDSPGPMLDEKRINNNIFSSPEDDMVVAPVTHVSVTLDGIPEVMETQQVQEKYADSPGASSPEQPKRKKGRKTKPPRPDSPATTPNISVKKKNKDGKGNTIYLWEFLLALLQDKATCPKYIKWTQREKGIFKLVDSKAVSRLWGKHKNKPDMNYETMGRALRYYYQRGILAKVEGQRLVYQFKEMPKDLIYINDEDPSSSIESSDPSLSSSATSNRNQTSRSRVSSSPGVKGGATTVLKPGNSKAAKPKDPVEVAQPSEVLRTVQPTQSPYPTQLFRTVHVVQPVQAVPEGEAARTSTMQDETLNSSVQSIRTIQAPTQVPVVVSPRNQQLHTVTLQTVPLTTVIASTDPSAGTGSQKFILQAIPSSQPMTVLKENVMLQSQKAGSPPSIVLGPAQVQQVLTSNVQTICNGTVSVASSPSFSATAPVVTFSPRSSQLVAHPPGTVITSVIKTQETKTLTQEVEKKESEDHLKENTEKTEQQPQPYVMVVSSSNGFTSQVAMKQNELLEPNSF
Chain of ETV6 (P41212 whole entry): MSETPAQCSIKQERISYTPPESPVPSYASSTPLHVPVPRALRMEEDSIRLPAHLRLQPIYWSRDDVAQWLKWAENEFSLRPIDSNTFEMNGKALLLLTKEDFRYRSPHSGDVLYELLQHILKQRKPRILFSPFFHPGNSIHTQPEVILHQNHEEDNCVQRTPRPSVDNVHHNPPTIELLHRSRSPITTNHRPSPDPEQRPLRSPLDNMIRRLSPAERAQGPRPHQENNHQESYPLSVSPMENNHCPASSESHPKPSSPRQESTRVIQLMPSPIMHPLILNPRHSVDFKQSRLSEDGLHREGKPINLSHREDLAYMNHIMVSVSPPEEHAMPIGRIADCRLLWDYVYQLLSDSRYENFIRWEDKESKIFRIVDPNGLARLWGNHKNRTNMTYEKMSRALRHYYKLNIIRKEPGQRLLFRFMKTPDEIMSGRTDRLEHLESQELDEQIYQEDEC
Chain of ELF4 (Q99607 whole entry): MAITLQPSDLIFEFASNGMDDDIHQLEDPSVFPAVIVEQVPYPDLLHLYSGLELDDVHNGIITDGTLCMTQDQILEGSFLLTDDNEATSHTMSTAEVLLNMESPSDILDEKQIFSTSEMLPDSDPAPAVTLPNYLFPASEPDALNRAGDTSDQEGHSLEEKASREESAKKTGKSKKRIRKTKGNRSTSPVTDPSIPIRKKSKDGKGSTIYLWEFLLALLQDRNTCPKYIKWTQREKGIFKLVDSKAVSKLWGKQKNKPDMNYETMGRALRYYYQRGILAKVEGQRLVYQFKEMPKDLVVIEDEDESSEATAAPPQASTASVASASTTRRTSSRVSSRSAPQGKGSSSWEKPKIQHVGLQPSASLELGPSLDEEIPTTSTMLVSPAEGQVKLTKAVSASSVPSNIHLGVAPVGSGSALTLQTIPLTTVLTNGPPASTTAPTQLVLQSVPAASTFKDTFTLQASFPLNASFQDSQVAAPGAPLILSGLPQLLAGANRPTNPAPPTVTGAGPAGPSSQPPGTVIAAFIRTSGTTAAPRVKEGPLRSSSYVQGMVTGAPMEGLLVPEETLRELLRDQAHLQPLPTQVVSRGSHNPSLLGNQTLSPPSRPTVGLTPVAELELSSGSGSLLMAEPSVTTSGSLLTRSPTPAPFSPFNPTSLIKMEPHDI
Chain of ETV5 (P41161 whole entry): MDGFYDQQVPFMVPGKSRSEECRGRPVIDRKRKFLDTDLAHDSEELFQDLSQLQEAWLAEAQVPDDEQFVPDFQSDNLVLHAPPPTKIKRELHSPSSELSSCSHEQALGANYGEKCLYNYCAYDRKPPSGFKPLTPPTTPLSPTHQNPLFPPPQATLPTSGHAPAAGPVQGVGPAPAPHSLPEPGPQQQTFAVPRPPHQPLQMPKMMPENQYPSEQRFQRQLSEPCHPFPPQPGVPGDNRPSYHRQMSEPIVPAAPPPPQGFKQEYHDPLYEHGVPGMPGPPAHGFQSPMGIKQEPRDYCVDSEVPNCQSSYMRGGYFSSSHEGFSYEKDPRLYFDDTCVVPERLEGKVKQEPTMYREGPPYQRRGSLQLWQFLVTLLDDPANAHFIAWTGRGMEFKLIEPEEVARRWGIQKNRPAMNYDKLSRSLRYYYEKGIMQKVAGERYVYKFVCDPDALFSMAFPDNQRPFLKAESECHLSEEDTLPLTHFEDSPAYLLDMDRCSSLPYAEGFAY
Chain of SPIB (Q01892 whole entry): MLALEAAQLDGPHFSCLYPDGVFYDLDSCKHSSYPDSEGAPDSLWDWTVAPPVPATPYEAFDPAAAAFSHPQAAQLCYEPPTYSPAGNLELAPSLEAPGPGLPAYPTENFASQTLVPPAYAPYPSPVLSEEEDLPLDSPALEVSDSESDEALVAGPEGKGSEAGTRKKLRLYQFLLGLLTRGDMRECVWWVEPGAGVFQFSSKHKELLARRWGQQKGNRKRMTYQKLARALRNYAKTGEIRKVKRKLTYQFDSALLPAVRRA

| Sequence | binding signal (ELK1) | binding signal (GABPA) | binding signal (ERG) | binding signal (ELF1) | binding signal (SPIB) | binding signal (ETV5) | binding signal (ELF4) | binding signal (ELK4) | binding signal (ETV2) | binding signal (ELF3) | binding signal (ERF) | binding signal (ETV3L) | binding signal (ETS2) | binding signal (ETV7) | binding signal (ETV3) | binding signal (ETV6) | binding signal (FEV) |
| --- | --- | --- | --- | --- | --- | --- | --- | --- | --- | --- | --- | --- | --- | --- | --- | --- | --- |
| ACTGGT | 1.06 fold enrichment (6-mer frequency, TF over GST control) | 1.08 fold enrichment (6-mer frequency, TF over GST control) | 1.07 fold enrichment (6-mer frequency, TF over GST control) | 1.13 fold enrichment (6-mer frequency, TF over GST control) | 1.08 fold enrichment (6-mer frequency, TF over GST control) | 1.02 fold enrichment (6-mer frequency, TF over GST control) | 1.07 fold enrichment (6-mer frequency, TF over GST control) | 1.06 fold enrichment (6-mer frequency, TF over GST control) | 1.08 fold enrichment (6-mer frequency, TF over GST control) | 1.06 fold enrichment (6-mer frequency, TF over GST control) | 1.03 fold enrichment (6-mer frequency, TF over GST control) | 1.07 fold enrichment (6-mer frequency, TF over GST control) | 1.03 fold enrichment (6-mer frequency, TF over GST control) | 1.05 fold enrichment (6-mer frequency, TF over GST control) | 1.06 fold enrichment (6-mer frequency, TF over GST control) | 1.08 fold enrichment (6-mer frequency, TF over GST control) | – |
| CGCCCA | 1.13 fold enrichment (6-mer frequency, TF over GST control) | 1.11 fold enrichment (6-mer frequency, TF over GST control) | 1.06 fold enrichment (6-mer frequency, TF over GST control) | 1.04 fold enrichment (6-mer frequency, TF over GST control) | – | 1.01 fold enrichment (6-mer frequency, TF over GST control) | 1.04 fold enrichment (6-mer frequency, TF over GST control) | 1.04 fold enrichment (6-mer frequency, TF over GST control) | – | – | 1.08 fold enrichment (6-mer frequency, TF over GST control) | – | 1.04 fold enrichment (6-mer frequency, TF over GST control) | – | – | 1.09 fold enrichment (6-mer frequency, TF over GST control) | 1.02 fold enrichment (6-mer frequency, TF over GST control) |
